Laboratory results published in PubChem BioAssay (EPA / NIEHS).
“And” between values parts separate entries of the source, which are not always exact repeats. Identical values can stand only once. Where a structure was tested more than once in an assay, its records may differ in their call. The source made the active and inactive calls. Rule for the calls: active = hit-call score of the fitted dose curve at least 0.9, where 1 is the maximum; inactive = score below 0.9.

Assay: APR_HepG2_MitoticArrest_24hr: Apredica 24-hour HepG2 Assay for Mitotic Arrest (AID 2282910)
Details: high-content imaging, actives raise or lower the signal
Protocol: APR_HepG2_24hr is a cell-based, multiplexed-readout assay that uses HepG2, a human liver cell line, with measurements taken at 24 hours after chemical dosing in a 384-well plate.APR_HepG2_MitoticArrest_24hr is one of 10 assay component(s) measured or calculated from the APR_HepG2_24hr assay. It is designed to make measurements of cell phenotype, a form of morphology reporter, as detected with fluorescence intensity signals by HCS Fluorescent Imaging technology.Data from the assay component APR_HepG2_MitoticArrest_24hr was analyzed into 1 assay endpoint. This assay endpoint, APR_HepG2_MitoticArrest_24hr, was analyzed with bidirectional fitting relative to DMSO as the negative control and baseline of activity. Using a type of morphology reporter, measures of protein for gain or loss-of-signal activity can be used to understand the signaling at the pathway-level as they relate to the gene . Furthermore, this assay endpoint can be referred to as a primary readout, because this assay has produced multiple assay endpoints where this one serves a signaling function. To generalize the intended target to other relatable targets, this assay endpoint is annotated to the cell cycle intended target family, where the subfamily is arrest.
Cells were treated with dimethyl sulfoxide (DMSO) as a solvent control at a final concentration of 0.5% v/v or with compounds in DMSO with a resulting final DMSO concentration of 0.5% v/v. Compound treatment was done at concentrations of 0.39, 0.78, 1.56, 3.12, 6.24, 12.5, 25, 50, 100, and 200 uM in duplicate on each plate. Cells were treated with compounds for 1, 24, or 72 hr. Carbonyl […] m-chloro-phenylhydrazone (CCCP) and taxol were used as positive controls for mitochondrial function and cytoskeletal stability, respectively; DMSO served as the negative control for this experiment. Cells were fixed by the direct addition of 50 uL formaldehyde in Hank's Balanced Salt Solution (HBSS) to a final concentration of 3.7%. After incubation in the fixation medium for 30 min at room temperature (293-298 K), cells were rinsed twice with HBSS and treated with cell permeabilization buffer (16 uL of 0.5% Triton X-100) for 10 min at room temperature (293-298 K) before labeling. For mitochondrial membrane potential and mitochondrial measurements, pre-fixed cells were incubated with 50 uL of MitoTracker Red CMXRos (Invitrogen) at a concentration of 250 nM for 30 min before fixation. In the remaining cases, post-fixed cells were labeled by incubation with a multiplexed mixture of primary antibodies in HBSS for 60 min at room temperature (293-298 K) to detect immunoreactivity of c-Jun (1:500), phospho-histone H3 (1:100), phospho-histone H2A.x (1:200), p53 (1:400), alpha-tubulin (1:200) and Hoechst 33342 (2 ug/mL). Cells were labeled for multiplexed imaging on two separate plates: a) Hoechst 33342, MitoTracker Red, phospho-histone H3, and alpha-tubulin, and b) Hoechst 33342, phospho-histone H2A.x, and c-Jun. A final rinse with HBSS (50 uL) was performed before analysis. The primary and secondary antibodies for the proteins were phospho-histone H3 (rabbit anti-phospho-histone H3 and FITC-donkey anti-rabbit IgG), phospho-histone H2A.x (mouse anti-phospho-histone H2A.x and FITC-donkey anti-mouse IgG), c-Jun (rabbit anti-phospho-c-Jun and Cy3-donkey anti-rabbit IgG), p53 (sheep anti-p53 and Cy5-donkey anti-sheep IgG), alpha-tubulin (mouse anti-alpha-tubulin and Cy5-donkey anti-mouse IgG). These antibodies are available as the CellCiphr HepG2 assay kit (Millipore).Digital images of each well were captured using a Cellomics ArrayScan VTI (Thermo Scientific Cellomics) (0.8 NA objective, 0.63x optical coupler, and XF-93 filter set) at 20x magnification. The images were acquired using the autofocus feature of the ArrayScan instrument, which entails the following steps. First, the camera focuses on channel 1 (Hoechst 33342), where nuclei are identified. Second, a Z offset of 1 um is used for capturing mitochondria (MitoTracker Red). […]

| Structure (SMILES) | outcome | AC50 |
| --- | --- | --- |
| CCCCNC(=O)n1c(NC(=O)OC)nc2ccccc21 | inactive |  |
| COC(=O)N(OC)c1ccccc1COc1ccn(-c2ccc(Cl)cc2)n1 | inactive |  |
| C=CC1(C)OC(=O)N(c2cc(Cl)cc(Cl)c2)C1=O (stereo not given) | inactive |  |
| CON(C)C(=O)Nc1ccc(Cl)c(Cl)c1 | inactive |  |
| CC1=C(C(=O)Nc2ccccc2)SCCO1 | inactive |  |
| CO/C=C(/C(=O)OC)c1ccccc1Oc1cc(Oc2ccccc2C#N)ncn1 | inactive |  |
| O=C(O)c1nc(Cl)ccc1Cl | inactive |  |
| Fc1ccc(Oc2ccnc3cc(Cl)cc(Cl)c23)cc1 |  | 109 µM (active) |
| O=C(Nc1ccccc1)Nc1ccnc(Cl)c1 | inactive |  |
| CS/C(C)=N/OC(=O)N(C)SN(C)C(=O)O/N=C(\C)SC | inactive |  |
| CC(C)(C)c1ccc(CSc2cnn(C(C)(C)C)c(=O)c2Cl)cc1 | inactive |  |
| COC(=O)c1ccccc1C(=O)OC | inactive |  |
| CCNc1nc(Cl)nc(NC(C)C)n1 | inactive |  |
| O=C(O)COc1nc(Cl)c(Cl)cc1Cl | inactive |  |
| CCCCOC(=O)c1ccccc1C(=O)OCCCC | inactive |  |
| CNC(=S)S |  | 85.2 µM (active) |
| CCOP(=S)(OCC)SCn1c(=O)oc2cc(Cl)ccc21 | inactive |  |
| N#Cc1nn(-c2c(Cl)cc(C(F)(F)F)cc2Cl)c(N)c1S(=O)C(F)(F)F (stereo not given) |  | 100 µM (active) |
| Cc1ccc(-c2c(Cl)nc(C#N)n2S(=O)(=O)N(C)C)cc1 | inactive |  |

| Structure (SMILES) | outcome | AC50 |
| --- | --- | --- |
| C=CCC1=C(C)C(OC(=O)C2C(C=C(C)C)C2(C)C)CC1=O (stereo not given) | inactive | 35.4 µM (active) and 43.3 µM (active) and 46.9 µM (active) |
| CCCC1COC(Cn2cncn2)(c2ccc(Cl)cc2Cl)O1 (stereo not given) | inactive |  |
| COc1nc(C)nc(NC(=O)NS(=O)(=O)c2ccccc2Cl)n1 | inactive |  |
| COc1ccc(C(c2ccc(OC)cc2)C(Cl)(Cl)Cl)cc1 | inactive |  |
| C#CCOS(=O)OC1CCCCC1Oc1ccc(C(C)(C)C)cc1 (stereo not given) | inactive |  |
| COc1cnc(OC)n2nc(NS(=O)(=O)c3c(OCC(F)F)cccc3C(F)(F)F)nc12 | inactive |  |
| CN(C)C(=S)SSC(=S)N(C)C | inactive |  |
| COc1nc(C)nc(NC(=O)NS(=O)(=O)c2ccccc2CCC(F)(F)F)n1 | inactive |  |
| CNC(=O)ON=CC(C)(C)SC | inactive |  |
| OC(c1ccc(Cl)cc1)(c1cncnc1)c1ccccc1Cl (stereo not given) |  | 91.1 µM (active) |
| CCc1nn(C)c(C(=O)NCc2ccc(C(C)(C)C)cc2)c1Cl | inactive |  |
| N#CC(CCc1ccc(Cl)cc1)(Cn1cncn1)c1ccccc1 (stereo not given) |  | 106 µM (active) |
| CCCN(CCC)c1c([N+](=O)[O-])cc(S(N)(=O)=O)cc1[N+](=O)[O-] | inactive | 35.4 µM (active) and 38.4 µM (active) |
| Cc1c(F)c(F)c(COC(=O)C2C(/C=C(\Cl)C(F)(F)F)C2(C)C)c(F)c1F (stereo not given) | inactive |  |
| CC(C)C1(C)N=C(c2nc3ccccc3cc2C(=O)O)NC1=O (stereo not given) | inactive |  |
| CC1COC(Cn2cncn2)(c2ccc(Oc3ccc(Cl)cc3)cc2Cl)O1 (stereo not given) |  | 94.4 µM (active) |
| CCOC(=O)CC(SP(=S)(OC)OC)C(=O)OCC (stereo not given) | inactive |  |
| Oc1ccccc1-c1ccccc1 | inactive |  |
| COC(=O)C(C)Oc1ccc(Oc2ccc(Cl)cc2Cl)cc1 (stereo not given) | inactive |  |
